RGS12 GoLoco inh: RGS12 GoLoco-Gai1 interaction inhibition; P63096; Gai1:RGS12 GoLoco peptide FP, rhodamine, 10 min; Potency, µM (top dose mostly 61.6 µM), without a hit: at the top dose activity, negative = inhibition, hits mostly inhibitors; actives 0.44% (n = 230,000); active = well fitted inhibition curve with a large enough effect, not every such curve was filed as active; inactive = no such curve, though single readings can be large or run the other way; note: nearly all actives have a fitted effect of over 30% in size
TR SRC2 fluor cs: counter-screen for TRb-SRC2 inhibitors: fluorescence interference. TRb/SRC2 Texas Red total fluorescence interference. Potency, µM (doses to about 106 µM), without a hit: at the highest dose fluorescence change, negative = quenching. actives 0.29% (n = 280,000). AID 1479; active = well fitted curve in either direction with a large enough effect; inconclusive = small, poorly fitted or top-dose-only effect
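Human TRb ligand-binding domain at 0.6 uM with 20 nM Texas Red SRC2 peptide in Tris buffer containing 1 uM T3 and 5% DMSO, incubated with compound 5 h at ambient temperature. Total fluorescence (555/632 nm) calculated as parallel + 2 × perpendicular.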
TRb SRC2 PPI: TRbeta-SRC2 interaction inhibition | P10828 | TRbeta-SRC2 peptide binding, fluorescence polarization; receptor liganded with 1 µM T3 | Potency, µM (top dose mostly 106 µM), without a hit: at the highest dose activity change, negative = inhibition, actives largely listed as inhibitors | actives 0.065% (n = 280,000);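 note: plate controls were bound peptide for no effect and peptide without receptor for full effect; nearly all actives have a fitted effect of over 50% in size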
Target sequence (P10828 whole entry, looked up): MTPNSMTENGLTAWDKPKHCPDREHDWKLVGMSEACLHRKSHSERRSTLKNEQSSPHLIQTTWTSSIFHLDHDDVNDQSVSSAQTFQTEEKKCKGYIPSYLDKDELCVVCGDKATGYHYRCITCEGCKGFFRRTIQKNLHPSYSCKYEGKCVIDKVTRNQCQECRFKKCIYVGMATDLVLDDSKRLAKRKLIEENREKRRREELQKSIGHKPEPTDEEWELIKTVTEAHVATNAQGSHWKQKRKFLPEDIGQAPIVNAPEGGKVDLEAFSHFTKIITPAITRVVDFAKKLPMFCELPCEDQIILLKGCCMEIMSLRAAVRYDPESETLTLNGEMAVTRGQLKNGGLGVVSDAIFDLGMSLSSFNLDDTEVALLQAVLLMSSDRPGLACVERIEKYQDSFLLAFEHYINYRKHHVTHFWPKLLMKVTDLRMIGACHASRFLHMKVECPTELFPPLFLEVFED
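Each compound concentration gave % activity, normalized to unbound and bound Texas Red SRC2 controls, from polarization read after 5 hr ambient incubation with T3-loaded human TRb LBD.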
Tau ThT inhib: inhibitors of human tau fibril formation, thioflavin T binding; recombinant tau K18 P301L, heparin-induced fibrillization, ThT fluorescence; Potency, µM (titrated, usually from 57.4 µM), for inactives: at the top dose activity, negative = inhibition, hits mostly inhibitors; actives 2.1% (n = 270,000); AID 1460; note: nearly all actives have a fitted effect of over 55% in size
Target sequence (P10636 561-689 P618L limits assumed): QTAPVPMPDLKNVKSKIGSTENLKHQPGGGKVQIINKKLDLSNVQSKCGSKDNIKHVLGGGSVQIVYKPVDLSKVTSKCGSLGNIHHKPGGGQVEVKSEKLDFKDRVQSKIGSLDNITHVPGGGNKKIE
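Tau K18 P301L fragment (15 uM unlabeled plus 0.24 uM Alexa 594-labeled) in 100 mM sodium acetate pH 7 with compound, fibrillization induced by 20 uM heparin for 6 hr at 37 C. Thioflavin T (30 uM) added, fluorescence read after 1 hr (ex 450, em 510 nm).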
Tau FP inhib: tau fibrillization inhibition (FP) | Potency, µM (series often up to 57.7 µM), for inactives: top-dose activity, negative = inhibition, actives largely listed as inhibitors | AID 1468 | actives 0.39% (n = 280,000) | K18 P301L tau heparin fibrillization, Alexa594 FP, 6 h | P10636; note: nearly all actives have a fitted effect of over 55% in size
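Quantitative HTS format: compounds meet 15 uM recombinant K18 P301L tau and Alexa 594-tau tracer in 100 mM sodium acetate pH 7; 20 uM heparin triggers fibrillization at 37 C over 6 hr; FP gives the signal.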
Tau fluor counter: counter-screen for tau fibril formation inhibitors; Potency, µM (series often up to 57.7 µM), without a hit: at the highest dose activity change, negative = decrease; tau K18 P301L (four-repeat tau fragment) Alexa594 fluorescence, heparin fibrillization; actives 0.93% (n = 280,000); AID 1463; note: nearly all actives have a fitted effect of over 55% in size
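Human K18 P301L tau (15 uM unlabeled plus 0.24 uM Alexa 594-labeled, final) in 100 mM sodium acetate pH 7 was mixed with compound and 20 uM heparin and incubated 6 hr at 37 C.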
An asterisk follows results filed as active; ? = inconclusive; / = no result shown; ! = a repeat was not active; [ ] = dose if it differs, or a comment. Hits are enriched below; roughly 3.2% of the tested compounds scored in any of these assays. Unless noted, calls come from the whole dose curve; as a rule, active = well fitted curve in the direction sought with a large enough effect; inconclusive = small, poorly fitted or top-dose-only effect, or another doubt; inactive = no such curve, though single readings can be large; an effect the other way counts as inactive or inconclusive. Unless noted, % is set by controls: 0 for no effect and ±100 for the full control effect; potency is the fitted concentration of half-maximal effect.

SMILES	RGS12 GoLoco inh	TR SRC2 fluor cs	TRb SRC2 PPI	Tau ThT inhib	Tau FP inhib	Tau fluor counter
CCN1/C(=C\C=C(C(C)=O)C(C)=O)Sc2ccccc21	18.9%	-1.9%	-5.0%	?	10.4%	-6.7%
C=C(C)C(=O)OCC(CC)(COC(=O)C(=C)C)COC(=O)C(=C)C	/	-0.6%[201 µM]	8.4%[201 µM]	/	/	/
Cc1nc(NCc2ccco2)c2c(C)c(C)sc2n1	-6.8%	-2.7%	-7.8%	-9.4%	-4.4%	-9.1%
N[C@H](CCCP(=O)(O)O)C(=O)O	0.4%	-1.0%	1.5%	-7.7%	3.1%	-5.6%
C[C@H]1C(c2ccccc2)=NN(c2ccccc2)[C@@H]1CO	20.2%[88.7 µM]	1.5%[201 µM]	-1.7%[201 µM]	?	?	?
CCC1CN(C(=O)N2CCC(C(=O)NCc3ccc(C)o3)CC2)c2ccccc2O1 (stereo not drawn)	/	-5.2%	-6.0%	12.1%	-4.5%	-23.5%
COc1ccc(NC(=O)CCNS(=O)(=O)c2ccc3c(c2)CCCC(=O)N3)cc1	/	-15.5%	-1.4%	-3.2%	-6.3%	-9.6%
COC(=O)C1(C(=O)OC)CC2=CC(CC2=O)Cc2ccccc2[C@@H]1C[N+](=O)[O-] (stereo partly drawn)	22.4µM*	-1.2%	3.1%	-2.1%	-8.1%	-9.0%
CC1CCCCN1C(=O)Cn1cc(C=O)c2ccccc21 (stereo not drawn)	7.8%	0.5%	2.7%	2.8%	3.4%	4.1%
Cc1ccc2sc(-c3ccc(N)cc3)nc2c1	/	-4.4%	-9.4%	4.47µM*	4.2%	?
Cc1cc(C)c(NC(=O)Cn2c(=O)c3cccn3c3ccccc32)c(C)c1	/	0.9%	4.4%	?	7.94µM*	?
O=C(NC1CCCC1)c1sc(=S)n2c1[nH]c(=O)c1ccccc12	0.9%	-6.7%	5.9%	15.8µM*	11.5%	?
O=c1/c(=C\c2cccc(O)c2)sc2nc(-c3ccccc3)c(-c3ccccc3)n12	14.3%	-2.6%	0.2%	11.2µM*	25.1µM*	?
NS(=O)(=O)c1ccc(N/N=C/c2ccccc2C(=O)O)c([N+](=O)[O-])c1	15.1%	-12.7%	5.7%	?	8.8%	-6.4%
O=C/C=C/c1coc2ccc3ccccc3c2c1=O	8.7%	-3.3%	3.3%	14.1µM*	-8.5%	?
O=C(c1ccccc1F)N1CCN(c2ccc([N+](=O)[O-])c(NCc3cccnc3)c2)CC1	3.4%	-0.9%	-0.8%	15.8µM*	4.7%	-14.7%
O=[N+]([O-])c1ccc(S(=O)(=O)Nc2ccc(-c3csc(-c4ccccc4)n3)cc2)cc1	-2.6%	0.3%	11.0%	?	-7.4%	8.91µM*[quencher]
O=C(Cn1c(=O)n(Cc2nc(-c3ccccc3)no2)c(=O)c2cc3c(cc21)OCO3)Nc1cccc(C(F)(F)F)c1	/	-1.6%	-4.4%	?	10µM*	-9.4%
O=[N+]([O-])/C=C\c1ccc(N2CCCC2)c(F)c1	69.1%	-1.5%	-1.2%	15.8µM*	-7.8%	?
Cc1ccc2nc3sc(C(=O)Nc4ccc(N5CCOCC5)cc4)c(N)c3cc2c1	10.4%	-5.9%	-0.4%	2µM*	10.2%	?
c1csc(-c2nc3c4ccccc4c4ccccc4c3[nH]2)c1	1.9%	-11.8%	5.0%	?	?	12.6µM*[quencher]
CCCCNc1sc(S(=O)(=O)CCC)nc1S(=O)(=O)c1ccc(C)cc1	/	-2.6%	-2.9%	2.8%	-8.8%	-12.1%
O=C1[C@H]2[C@H]3[C@H](O)[C@H](O)C/C(=N/OCc4ccccc4)[C@@H]3CC[C@@H]2C(=O)N1C1CCCCC1	/	-0.1%[11.2 µM]	-2.7%[11.2 µM]	-7.4%[11.5 µM]	2.0%[11.6 µM]	-9.0%[11.6 µM]
S=C(NCCc1ccccc1)Nc1ccc(Nc2ccccc2)cc1	5.3%	-2.7%	-7.3%	?	?	15.8µM*[quencher]
Cc1nc(N2CCOCC2)c2nc(-c3ccccc3)n(CCN3CCOCC3)c2n1	-2.7%	1.0%	-7.1%	-7.5%	-0.9%	-7.9%
SMILES	RGS12 GoLoco inh	TR SRC2 fluor cs	TRb SRC2 PPI	Tau ThT inhib	Tau FP inhib	Tau fluor counter
COC(=O)C1=C(C(=O)OC)[C@@H]2N(Cc3ccccc3)c3ccccc3[C@@]23C[C@@H](C(=O)OC)N(S(=O)(=O)c2c(C)noc2C)C3=N1	4.2%[14.2 µM]	-3.1%[11.2 µM]	2.9%[11.2 µM]	-1.4%[11.5 µM]	-2.1%[11.6 µM]	-5.8%[11.6 µM]
Cc1cccc2cc3c(N)c(C(=O)Nc4ccc(N5CCOCC5)cc4)sc3nc12	17.2%	-3.1%	-2.0%	2.82µM*	8.0%	11.2µM*[quencher]
CC1(C)S[C@@H]2[C@H](NC(=O)[C@H](C(=O)O)c3ccsc3)C(=O)N2[C@H]1C(=O)O	25.1µM*!	-1.0%	2.2%	-2.3%	-0.6%	-0.7%
O=C1CC(=O)N(Cc2cccs2)C(=O)N1	4.5%	3.5%	-24.8%	20µM*	?	-16.8%
CN(C)c1ccc(C(=S)N2CCCCCC2)cc1	4.1%	0.7%	-7.4%	25.1µM*	?	?
COc1ccccc1N1CCN(C2=CC(=O)CCC2)CC1	-0.7%	0.8%	4.7%	?	-15.9%	-7.7%
CC1(C)SC2[C@@H](N=CN3CCCCCC3)C(=O)N2[C@H]1C(=O)O (stereo partly drawn)	-15.0%	-0.5%	-2.3%	/	/	/
COc1ccccc1NC(=O)CN1CCN(CC(=O)Nc2ccc(Cl)c(C(F)(F)F)c2)CC1	4.3%	-2.7%	-4.9%	-5.8%	-7.1%	-24.0%
Cc1c(N=Nc2ccc(O)cc2)c(=O)n(-c2ccccc2)n1C	9.1%	-0.6%	0.0%	1.9%	2.8%	-5.5%
NC(=O)c1sc2nc3c(c(-c4ccco4)c2c1N)CCC3	1.5%	-4.1%	-8.8%	?	3.8%	-18.1%
CS/C(=N\S(=O)(=O)c1ccc(Cl)cc1)c1ccccc1	1.5%	-0.8%	-2.5%	-2.9%	-5.9%	-8.0%
O=C(O)CC[C@H](NC(=O)c1ccccc1C(=O)O)C(=O)O	10.5%	-6.5%	-0.8%	-2.3%	-0.4%	-1.3%
COc1ccc(-c2nn(-c3ccccc3)cc2C(=O)Nc2nccs2)cc1	4.8%	-3.0%	-3.3%	1.5%	28.2µM*	?
COc1ccc(-c2[nH]c(-c3ccccc3)nc2SCC(=O)Nc2ccc3c(c2)OCCO3)cc1	/	-2.1%	-2.0%	?	?	8.91µM*[quencher]
C[n+]1cccc(C2C(C#N)=C(N)Oc3c2ccc2ccccc32)c1 (stereo not drawn)	76.8%	-5.5%	-8.4%	?	-6.9%	-16.5%
CN1CCc2c(sc3c2C(=O)NC(c2ccc(OC(=O)c4ccc(C(C)(C)C)cc4)cc2)N3)C1 (stereo not drawn)	/	12.9%	-3.5%	?	-9.1%	-18.6%
C=C(C)COc1ccc(-c2n[nH]c(C)c2-c2ccc(OC)cc2)c(O)c1	5.0%	-0.1%	-0.7%	-18.6%	?	25.1µM*[quencher]
Cc1ccc(NC(=S)c2nc3ccccc3[nH]2)cc1	3.3%	1.5%	5.3%	7.94µM*	-1.6%	?
